# In PubChem BioAssay AID1224862 (National Center for Advancing Translational Sciences (NCATS), 2016):
# Inconclusive results are not listed. Entries that show only a call come without a potency. Active and inactive are the calls of the source. The call rests on the fitted dose curve; in most records, active means well fitted cell-killing curve with a large enough effect; inconclusive means small, poorly fitted or top-dose-only effect, or effect the other way; inactive means flat fitted curve, though single readings scatter.
# Assay: Compound cytotoxicity measured by an ATP content assay as a counter-screen for lead compounds in human astrocytoma cell line (SNB-19)
# Conditions: SNB-19 astrocytoma viability, ATP luminescence; series mostly up to 46.1 µM
# How it was run: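 Cell viability was measured as ATP content by luminescence in SNB-19 astrocytoma cells in RPMI 1640 with 10% FBS. Compounds were incubated for set times such as 6, 24 or 72 h, and cytotoxicity was expressed as percent inhibition.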
row,SMILES,Potency
1,Nc1ccc(N=Nc2ccccc2)c(N)n1,inactive
2,c1ccc(CCNc2nc(-c3ccccc3)cs2)cc1,inactive
3,COc1cc2nc(N3CCN(C(=O)C4CCCO4)CC3)nc(N)c2cc1OC (configuration not stated),inactive
4,O=C(O)[C@@H](c1ccc(OCc2ccc3ccccc3n2)cc1)C1CCCC1,inactive
5,O=C1c2ccccc2C(=O)c2c(NCCc3ccc(O)cc3)ccc(NCCc3ccc(O)cc3)c21,inactive
6,N#C/C(=C\c1ccc(O)c(O)c1)C(=O)Nc1ccccc1,inactive
7,Cc1cccc(C#Cc2ccccc2)n1,24.5 µM (active)
8,CC1(C)OC2=C(C(=O)c3ccccc3C2=O)[C@H](NCc2ccccc2)[C@H]1O,8.91 µM (active)
9,O=C(c1ccccc1)c1ccc2n1CCC2C(=O)O (configuration not stated),inactive
10,C[C@@H](N)c1ccc(C(=O)Nc2ccnc3[nH]ccc23)cc1,inactive
11,Cc1ccc(O)c(-n2nc3ccccc3n2)c1,inactive
12,CC(=O)Oc1ccccc1C(=O)Nc1ncc([N+](=O)[O-])s1,inactive
13,Cc1cc(O)c2c(c1)C(=O)c1cc(O)cc(O)c1C2=O,inactive
14,O=C(C=CC=Cc1ccc2c(c1)OCO2)N1CCCCC1,inactive
15,O=C(O)[C@H](CC(=O)N1C[C@@H]2CCCC[C@H]2C1)Cc1ccccc1,inactive
16,O=C(/C=C/c1ccccc1)NCCO,inactive
17,CO[C@H]1C(=O)[C@]2(C)[C@@H](OC)C[C@H]3OC[C@@]3(OC(C)=O)[C@H]2[C@H](OC(=O)c2ccccc2)[C@]2(O)C[C@H](OC(=O)[C@H](O)[C@@H](NC(=O)OC(C)(C)C)c3ccccc3)C(C)=C1C2(C)C,inactive
18,O=C(O)CCC(=O)c1ccc(-c2ccccc2)cc1,inactive
19,CCN1/C(=C/C=C/c2sc3ccccc3[n+]2CC)Sc2ccccc21,inactive

row,SMILES,Potency
1,COc1cc2nc(-c3ccc(N4CCN(C)CC4)cc3)nc(NCCN3CCOCC3)c2cc1OC,inactive
2,Cc1nc(N)sc1-c1ccnc(Nc2ccc(N3CCOCC3)cc2)n1,inactive
3,CC(C(=O)O)c1ccc(C(=O)c2ccccc2)s1 (configuration not stated),inactive
4,CC[C@@]1(O)C[C@H](O[C@H]2C[C@H](N(C)C)[C@H](O[C@H]3C[C@H](O)[C@H](O[C@H]4CCC(=O)[C@H](C)O4)[C@H](C)O3)[C@H](C)O2)c2c(cc3c(c2O)C(=O)c2c(O)cccc2C3=O)[C@@H]1C(=O)OC,inactive
5,O=C1C(Cl)=C(NCCN2CCOCC2)C(=O)c2ncccc21,6.15 µM (active)
6,COc1cc(NC(C)CCCN)c2ncccc2c1 (configuration not stated),inactive
7,O=C(O)c1ccccc1Nc1cccc(C(F)(F)F)c1,inactive
8,O=c1c(-c2ccc(O)cc2)coc2cc(OC3O[C@H](CO)[C@H](O)[C@H](O)[C@H]3O)cc(O)c12 (some centres not stated),inactive
9,CNC(=O)c1ccccc1Sc1ccc2c(/C=C/c3ccccn3)n[nH]c2c1,10.9 µM (active)
10,C=CCCCCCCCCC(=O)O,inactive
11,CC(C(=O)O)c1ccc2c(c1)[nH]c1ccc(Cl)cc12 (configuration not stated),inactive
12,CN1CCN(c2cc3c(nn2)Oc2ccccc2N3C)CC1,inactive
13,O=C(O)c1ccccc1NCCc1ccccc1,inactive
14,O=C(Nc1cc2cc[nH]c2cn1)c1ccccc1,0.388 µM (active)
15,Cc1ccc(C(=O)c2ccc(CC(=O)O)n2C)cc1,inactive
16,CCCS(=O)c1ccc2nc(NC(=O)OC)[nH]c2c1 (configuration not stated),inactive
17,O=C(O)c1cc([N+](=O)[O-])ccc1NCCCc1ccccc1,inactive
18,CCN1CCC(n2cc(CNc3cc(Cl)c4ncc(C#N)c(Nc5ccc(F)c(Cl)c5)c4c3)nn2)CC1,inactive
